In the supplement of paper PMC6555819:

What follows are sequences tested on RARa:RXR (NR concentration 270 nM, RXRa partner concentration 90 nM) (assay: PBM binding z-score (relative to random genomic background probes); higher = stronger binding; sequences stand for … in GC…GCGATTGACAGCGTAGAATGAAGG).
Procedure, shortened: (§1)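 Ligand-free nuclear receptor dimers were applied to custom Agilent 4×180K protein-binding microarrays whose double-stranded probes carried direct-repeat seeds, single-nucleotide variants, half-site ablations and random human genomic background sequences in 34-nt variable regions. Incubation lasted 1 h. Binding z-scores were computed against the random background probes from regression-normalized fluorescence.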

Sequence | PBM binding z-score
CGTCCAAGGTCATAGGAGATCAGTGAAGACAGAT | 4.47
CCTTACGGGTCAAGGCTATAGCACGGGTGGTACG | 3.68
CGAACGAGGGCATGAGTTGATAGCAAATGCCGAT | 0.5
CCAGACAGGTGAGAAGGTAACTCCGCCTCGATTA | 0.0222
TCTACTAGTTGATTAGGGCAACCGAAACAGCGGA | 0.226
GAGACAGGGTCAAGGCCAGAGTACGCGTATTGAT | 4.4
TCTAGTTGGTCACGGAGGTCACTCACGACGGGTA | 3.6
CTCGAAAGGTCGGTTGAGGTGTGTATACGGATAA | 1.53
CCTACTGGGCCATTCAGAGTTCATTGATCATATG | 1.75
CAGCCTAGGTTAGGGCCAGTATAGGAGGAACGTT | -0.399
GCGACTGGGGCCAAGCAGGTTACCATAAGGTTGG | 0.223
CGAACGAGGGCATGAGTTGATGGCAAATGCCGAT | 0.201
GGAACGATGGCAAGTTGATAGCAGAGTTTGATGG | -0.504
CGTCCAAGGTCAAAGGTCAGTCAAGAGATGACGG | 9.03
CGTCCAAGGTCAAAGGTCAGTGCAGAGATGACGG | 9.23
CCTTCTGGGCCAAAGGTCATTGATTCCAATGCTC | 6.29
TTTTGTAGATCAAGCAGGTTAAGAAAGCCTGAGT | 0.469
AAGACAGGGTCATCGTAGGCCAGAGTACGCACAG | 4.92
GCTAGCAGGCCATTTAGGTCACTCAATGACGGGC | 0.658
AATACAGGGTCACTAGGCCAGAGTTGGTACGAAT | 4.44

Sequence | PBM binding z-score
TCATATAGGTAATACAGGTGAAAGTGGGCATCTA | 1.35
CGAACTAGGTCTAGGACAGTGAATCTCCGCACGC | -0.766
GCATATAGGTAATACCAGGTGAAAGTCCGATTGT | 1.47
TCAGAAAGGTGAAGGTAACTCAGGTACGCAGTCG | 1.88
GGAACGAGGGCATACGAGTTGATAGCATGGCGAT | 0.371
AGAATGAGGTTACCGAAGATCAGGGAAACGCTTG | 2.46
CCGACTGGGGCAGAAAGGTAACCATACCATCCGG | -0.0683
AGTCACAGTTCACTAGGTAACGTAAGATTCAGCT | 1.25
GATCGGAGGACAAGGTCAGAGCTTTGTCCGTAGA | 2.03
CTCGAAAGGTCGGTTGAGGCGAGTATACGGATAA | 2
ACAGACAGGTGTTGAAGGTAACTCAGGCTATCAT | 0.0742
GTACCAAGGTGAATAGGTCATTGATGAGTAGGCG | 4.41
AGAATAAGGTTATTAAGATCAGGGAATTGCGGTC | 1.49
ATTTCTAGGTAAAGATAGTTCAGTGAATGCAAAT | 0.625
CGAACTAGGTCAAGGACTGTGAATCTCCGCACGC | 1.78
TCTTGTAGATCAACAGGAGGTTAAGAATGATCGA | 0.975
CGTCCAAGGTCAATGCTTGGTCAGTGAAAGCATT | 4.45
CCTATTAGTCGACCATAAGGGCAACCGAAGCTCG | 0.415
TATACAGGGTCAAAGGCGAGAGTACGAATGTCGA | 4.91
TCTTGTAGATCAATAGAGGTTAAGGAAGTGCGCT | 1.96

Each sequence was assayed on RARa homodimer (NR concentration 270 nM) in the same assay as above.
Procedure, shortened: as §1

Sequence | PBM binding z-score
CGTCCAAGGTCATAGGAGATCAGTGAAGACAGAT | 0.926
CCTTACGGGTCAAGGCTATAGCACGGGTGGTACG | 0.855
CGAACGAGGGCATGAGTTGATAGCAAATGCCGAT | -0.431
CCAGACAGGTGAGAAGGTAACTCCGCCTCGATTA | 0.152
TCTACTAGTTGATTAGGGCAACCGAAACAGCGGA | -0.458
GAGACAGGGTCAAGGCCAGAGTACGCGTATTGAT | 0.471
TCTAGTTGGTCACGGAGGTCACTCACGACGGGTA | 1.05
CTCGAAAGGTCGGTTGAGGTGTGTATACGGATAA | -0.365
CCTACTGGGCCATTCAGAGTTCATTGATCATATG | -0.457
CAGCCTAGGTTAGGGCCAGTATAGGAGGAACGTT | -0.834
GCGACTGGGGCCAAGCAGGTTACCATAAGGTTGG | -1.01
CGAACGAGGGCATGAGTTGATGGCAAATGCCGAT | -1.03
GGAACGATGGCAAGTTGATAGCAGAGTTTGATGG | -0.494
CGTCCAAGGTCAAAGGTCAGTCAAGAGATGACGG | 1.5
CGTCCAAGGTCAAAGGTCAGTGCAGAGATGACGG | 3.59
CCTTCTGGGCCAAAGGTCATTGATTCCAATGCTC | 0.576
TTTTGTAGATCAAGCAGGTTAAGAAAGCCTGAGT | 0.538
AAGACAGGGTCATCGTAGGCCAGAGTACGCACAG | 0.453
GCTAGCAGGCCATTTAGGTCACTCAATGACGGGC | -0.306
AATACAGGGTCACTAGGCCAGAGTTGGTACGAAT | 0.618

Sequence | PBM binding z-score
TCATATAGGTAATACAGGTGAAAGTGGGCATCTA | 1.57
CGAACTAGGTCTAGGACAGTGAATCTCCGCACGC | -0.883
GCATATAGGTAATACCAGGTGAAAGTCCGATTGT | 0.331
TCAGAAAGGTGAAGGTAACTCAGGTACGCAGTCG | 0.504
GGAACGAGGGCATACGAGTTGATAGCATGGCGAT | -0.394
AGAATGAGGTTACCGAAGATCAGGGAAACGCTTG | -1.23
CCGACTGGGGCAGAAAGGTAACCATACCATCCGG | -0.0732
AGTCACAGTTCACTAGGTAACGTAAGATTCAGCT | 0.737
GATCGGAGGACAAGGTCAGAGCTTTGTCCGTAGA | -0.62
CTCGAAAGGTCGGTTGAGGCGAGTATACGGATAA | -0.443
ACAGACAGGTGTTGAAGGTAACTCAGGCTATCAT | -0.513
GTACCAAGGTGAATAGGTCATTGATGAGTAGGCG | 1.5
AGAATAAGGTTATTAAGATCAGGGAATTGCGGTC | 1.34
ATTTCTAGGTAAAGATAGTTCAGTGAATGCAAAT | 1.49
CGAACTAGGTCAAGGACTGTGAATCTCCGCACGC | 0.232
TCTTGTAGATCAACAGGAGGTTAAGAATGATCGA | 0.614
CGTCCAAGGTCAATGCTTGGTCAGTGAAAGCATT | 0.0669
CCTATTAGTCGACCATAAGGGCAACCGAAGCTCG | 0.709
TATACAGGGTCAAAGGCGAGAGTACGAATGTCGA | 0.979
TCTTGTAGATCAATAGAGGTTAAGGAAGTGCGCT | 0.894
